aSyn UTR act – Activators via SNCA 5'UTR binding, MLPCN | alpha-synuclein 5'UTR reporter, activators screen | activity score, % (tested at 7.5 µM), hits read low | 7.1% of 300,000 active | AID 1814, 2009; in the data active = activity score below about -60%
* hit, by the source's call. Only a sample is shown.

SMILES | aSyn UTR act
Cc1ccc(NC(=O)c2[nH]cnc2C(=O)NN)cc1 | -65*
NS(=O)(=O)c1cccc(NC(=O)CCSc2ccccc2Cl)c1 | -120*
CCc1nc2ccc(C(=O)NCCc3ccco3)cc2nc1CC | -63*
O=C(NCc1ccco1)c1cc2c(s1)CCCCC2 | -218*
Cc1ccc(NC(=S)NC(=O)C2CCC2)cc1C | -95*
O=C(N/N=C/c1c(Cl)cccc1Cl)c1n[nH]c2c1CCCC2 | -135*
Cc1c(C(=O)Nc2cccc(Cl)c2)c2ccccn2c1CCc1ccncc1 | -103*
CCOc1ccc(C(=O)OCC(=O)c2c(N)n(C)c(=O)n(C)c2=O)cc1OCC | -118*
Cc1cccc(C(=O)O/N=C(\N)c2ccc(Br)cc2)c1 | -211*
N/C(Cc1cccs1)=N\OC(=O)COc1ccccc1 | -77*
Oc1[nH]c2c(Cl)cc(Cl)cc2c1N=NC(=S)NCC1CCCO1 (centres undefined) | 79
Fc1ccccc1/C=N/Nc1nc2ccccc2o1 | -200*
Cn1c(S(=O)(=O)Cc2ccc(Cl)cc2)nc2ccccc21 | -65*
CC1=CN2C(=N)/C(=C/c3ccco3)C(=O)N=C2S1 | -219*
O=C(CC(=O)c1ccccc1)Nc1cccnc1Cl | -119*
Cn1c(CO)cnc1SCC(=O)c1ccc(F)cc1 | -65*
COCCn1c(C)cc(C(=O)Cn2nc(C(=O)O)c3ccccc3c2=O)c1C | -116*
C=CCOc1ccc(C(=O)NC2CCCCC2)cc1 | -161*
Cc1cnc(NC(=O)CSc2nnc(-c3ccccc3)o2)s1 | -139*
Cc1occc1C(=O)N/N=C/c1cccc2ccccc12 | -200*
COCCN=c1scc(-c2cccs2)n1/N=C/c1ccc(O)c(O)c1O | 67
Cc1ccc(/C=C2/CCc3c([nH]c4ccccc34)C2=O)cc1 | -180*
CC(C)N1CCC2(CC1)N=C(c1ccc3c(c1)OCO3)CC(c1cc(Cl)ccc1O)N2 (centres undefined) | -173*
CSc1ccc(CNc2ccccn2)cc1 | -100*
COP(=O)(OC)C(Nc1ccc(C)cc1)c1ccc([N+](=O)[O-])cc1 (centres undefined) | -159*
SMILES | aSyn UTR act
O=C(C[n+]1cc(-c2ccccc2)n2c1CCC2)Nc1nc(-c2ccccc2)cs1 | -73*
O=C(Nc1nccs1)c1cc(-c2ccncc2)nc2ccccc12 | -67*
CCOc1ccc(/C=C2/Sc3ccc(C(=O)N4CCN(C(=O)c5ccco5)CC4)cc3N(C)C2=O)cc1OC | 53
O=C(Nc1ccc(Cl)cc1)N1CCc2ccccc2C1 | -209*
COc1ccc(NC(=O)Cn2nnc(-c3ccccc3NS(=O)(=O)c3ccc(OC)cc3)n2)cc1 | 107
Cc1ccc(Cn2c(SCc3cccnc3)nc3c2c(=O)n(C)c(=O)n3C)cc1 | 54
Oc1ccccc1N1CCN(c2ccc3ccccc3n2)CC1 | -138*
COc1ccccc1-c1noc(-c2cccs2)n1 | -236*
Cc1ccc(-c2cc(C(=O)N3CCOCC3)no2)cc1 | 67
CCn1ccc(C(=O)Nc2ccccc2SC)n1 | -175*
COc1ccc(C2NN=C(c3ccc(C)cc3)S2)cc1OC (centres undefined) | -144*
Cc1ccc(O)c(-c2cc(-c3ccc(F)cc3)no2)c1 | -109*
CC(=O)c1cccc(NC(=O)c2cc3nc(C)cc(C)n3n2)c1 | -139*
COc1cccc(C(=O)Nc2nc3ccccc3s2)c1 | -108*
CSc1nc(Oc2ccc3ccccc3c2)c2sccc2n1 | 82
O=C(Nc1cccc(-c2csc(Nc3ccccc3)n2)c1)c1ccccc1 | -142*
O=C(COc1ccc(Cl)cc1)Nc1cccc(-c2ccc(N3CCOCC3)nn2)c1 | -71*
COC(=O)c1cnn(-c2nc(-c3ccccc3)cs2)c1N | -171*
CN1CCN(c2ccc(NC(=S)NC(=O)/C=C/c3ccco3)cc2)CC1 | -147*
CCOC(=O)Nc1nc(-c2ccccc2)c(C(=O)c2ccccc2)s1 | 117
CC1CCN(c2ccc(-c3cccs3)nn2)CC1 | 102
OCc1ccccc1OCCCOc1cccc2cccnc12 | -83*
O=C(/C=C/c1ccc(Cl)c(Cl)c1)Nc1cccnc1 | -102*
Cc1ccc(C(=O)CC(=O)c2ccc(C(C)(C)C)cc2)cc1 | -113*
COc1ccc(NC(=O)c2cc3c(=O)n(C)c4ccccc4c3n2C)cc1Cl | -72*
Cc1nc(NC(=O)c2ccccc2)sc1-c1csc(Nc2ccc(Cl)cc2Cl)n1 | -84*
Cc1c(N/N=C(\C#N)C(=O)c2ccc(Cl)cc2)c(=O)n(-c2ccccc2)n1C | 86
Cn1cccc1C(=O)NNC(=O)COc1ccccc1F | -87*
